A selection: hits, their analogues and other compounds. The true share with any hit is near 6.4%.
Gal4-VP16 FLuc: VP16 counterscreen qHTS for inhibitors of ROR gamma transcriptional activity. Drosophila S2 Gal4-VP16 UAS-luciferase, luminescence, 20 h. Potency, µM (series often up to 53.6 µM), inactives show top-dose activity, negative = inhibition, actives largely listed as inhibitors. 3.5% of 310,000 active;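 further: Gal4-VP16 expression switched on by copper sulfate through the metallothionein promoter; nearly all actives have a fitted effect of over 50% in size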
RORg inh: qHTS for inhibitors of ROR gamma transcriptional activity; Nuclear receptor ROR-gamma (Mus musculus), P51450; Drosophila S2 Gal4-RORgamma UAS-luciferase reporter, 20 h; Potency, µM (series often up to 53.6 µM), for inactives: at the highest dose activity change, negative = inhibition, usual class: inhibitors; 5.4% of 310,000 active; AID 2551, 2010; further: nearly all actives have a fitted effect of over 60% in size
Target sequence (P51450 whole entry, looked up, the tested form may be a part): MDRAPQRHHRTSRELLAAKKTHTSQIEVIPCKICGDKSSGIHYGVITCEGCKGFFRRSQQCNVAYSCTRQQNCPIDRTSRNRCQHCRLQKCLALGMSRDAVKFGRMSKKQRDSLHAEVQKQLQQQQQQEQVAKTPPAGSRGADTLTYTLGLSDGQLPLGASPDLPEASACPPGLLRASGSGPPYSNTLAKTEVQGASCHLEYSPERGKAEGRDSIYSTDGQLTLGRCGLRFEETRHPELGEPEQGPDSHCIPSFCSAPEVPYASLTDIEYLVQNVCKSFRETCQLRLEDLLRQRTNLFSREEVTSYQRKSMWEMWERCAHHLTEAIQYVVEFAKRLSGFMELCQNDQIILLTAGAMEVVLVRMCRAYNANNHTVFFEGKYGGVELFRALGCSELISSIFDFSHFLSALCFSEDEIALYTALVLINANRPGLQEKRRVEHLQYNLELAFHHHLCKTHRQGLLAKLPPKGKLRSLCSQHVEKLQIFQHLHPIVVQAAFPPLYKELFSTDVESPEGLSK
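A Gal4/UAS one-hybrid system in insect cells: metallothionein-promoter Gal4–ROR gamma fusion plus Photinus luciferase reporter. Copper sulfate 700 uM final, 20 hr ambient incubation, luminescent detection after 10 min with reagent.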
KinaseGlo FLuc: Counterscreen for Luciferase (Kinase-Glo TM) Inhibition | Luciferin 4-monooxygenase (Photuris pensylvanica), Q27757 | Kinase-Glo luciferase, ATP luminescence, 8 min | Potency, µM (highest dose often 38.3 µM), without a hit: at the top dose activity change, negative = inhibition, usual class: inhibitors | 0.28% of 200,000 active; further: nearly all actives have a fitted effect of over 60% in size
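Kinase-Glo luciferase light output from ATP and luciferin was measured with 10 uM ATP, within the enzyme's linear range. Buffer: 50 mM imidazole pH 7.2, 50 mM KCl, 7 mM MgCl2, 0.01% Tween 20, 0.05% BSA; luminescence read after 8 min at ambient temperature.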
* = called active by the depositor; [ ] = another dose, or the depositor's remark. The call rests on the fitted dose curve; in most records, active means well fitted curve in the direction sought with a large enough effect; inconclusive means small, poorly fitted or top-dose-only effect, or another doubt; inactive means no such curve, though single readings can be large; an effect the other way counts as inactive or inconclusive. On the % scale 0 is the no-effect control and ±100 the full control effect; potency means the concentration at half of the fitted maximal effect.

What do the screens show for `CCCC[C@]12Cc3c(ccc4ccccc34)C(O1)C1=C(O2)C(=O)c2ccccc2C1=O`?
Gal4-VP16 FLuc: -3.6%[10 µM]; RORg inh: -23.1%[10 µM]

How did Cc1ccccc1OCCn1c(C)nc2ccccc21 do in these assays?
Gal4-VP16 FLuc: 7.94µM*; RORg inh: 1.4%[1.91 µM]

How did COc1ccccc1NC(=S)NCCC(c1ccccc1)c1ccccc1 do in these assays?
Gal4-VP16 FLuc: inconclusive; RORg inh: 11.2µM*; KinaseGlo FLuc: -0.3%

What do the screens show for `COc1ccc(C(=O)Nc2ccc(C(=O)NCCc3ccc(OC)c(OC)c3)cc2)cc1`?
Gal4-VP16 FLuc: -12.3%; RORg inh: -34.2%

What do the screens show for `CN(C)C(=O)n1nnnc1Cc1ccc(-c2ccccc2)cc1`?
Gal4-VP16 FLuc: -6.8%; RORg inh: 1.8%; KinaseGlo FLuc: 3.5%[39.9 µM]

Results for Cc1ccc(S(=O)(=O)Nc2ccnc(-c3cccnc3)n2)cc1 ?
Gal4-VP16 FLuc: -3.0%; RORg inh: 7.7%; KinaseGlo FLuc: 6.9%

Results for Cc1ccc(-n2c(N)c(C#N)c(-c3ccccc3)c(C#N)c2=O)cc1 ?
Gal4-VP16 FLuc: -6.3%; RORg inh: 0.8%; KinaseGlo FLuc: -2.3%

What do the screens show for `O=C(Nc1ccc(C(=O)N2CCCc3ccccc32)cc1)c1cccs1`?
Gal4-VP16 FLuc: -10.9%; RORg inh: 26.8%

How did Nc1cc(S(=O)(=O)Nc2ccc(Cl)cc2)ccc1N1CCOCC1 do in these assays?
Gal4-VP16 FLuc: 15.8µM*; RORg inh: 4.5%

What do the screens show for `Cc1nc2sc(-c3ccccc3)cc2c(=O)n1N`?
Gal4-VP16 FLuc: inconclusive; RORg inh: 7.08µM*

How did O=C(Nc1cccc(Cl)c1)c1cccnn1 do in these assays?
Gal4-VP16 FLuc: 4.0%; RORg inh: inconclusive

Results for COc1ccc(COc2ncnc3ccc(Br)cc23)cc1F ?
Gal4-VP16 FLuc: -3.8%; RORg inh: 31.1%

How did CCNC(=S)NNC(=O)c1c(Cl)c(C)nn1C do in these assays?
Gal4-VP16 FLuc: inconclusive; RORg inh: 6.31µM*; KinaseGlo FLuc: 0.2%

Results for Cc1ccc(C)c([C@@H]2NC(=O)c3ccccc3N2)c1 ?
KinaseGlo FLuc: 0.5%[7.66 µM]

What do the screens show for `Cc1sc2ncnc(N/N=C/c3cccc(O)c3)c2c1C`?
Gal4-VP16 FLuc: inconclusive; RORg inh: inconclusive; KinaseGlo FLuc: -2.9%

What do the screens show for `Cc1cc(NC(=O)c2ccc3c(c2)C(=O)N(C2CCCCC2)C3=O)no1`?
Gal4-VP16 FLuc: 7.6%; RORg inh: -12.4%; KinaseGlo FLuc: 2.0%

Results for CC(=O)N1CCc2c(sc(NC(=O)c3ccc([N+](=O)[O-])o3)c2C#N)C1 ?
Gal4-VP16 FLuc: 0.6%; RORg inh: -40.3%; KinaseGlo FLuc: -20.0%

Results for Cc1ccc(-c2n[nH]c(=S)nc2-c2ccc(C)cc2)cc1 ?
Gal4-VP16 FLuc: inconclusive; RORg inh: 5.01µM*

How did C/C(CC(=O)Nc1ccc(N(C)C)cc1)=N\NC(=O)c1ccc(Cl)cc1Cl do in these assays?
Gal4-VP16 FLuc: -10.9%; RORg inh: 11.2µM*

What do the screens show for `CC(C)(C)n1nnnc1C(c1ccc(F)cc1)N(Cc1ccc(F)cc1)Cc1ccco1` (stereo not given)?
Gal4-VP16 FLuc: -11.1%[0.365 µM]; RORg inh: 11.2µM*; KinaseGlo FLuc: 1.6%

What do the screens show for `Cc1cccc(-n2nc3c(c2NC(=O)C(C)C)CSC3)c1`?
Gal4-VP16 FLuc: -1.6%; RORg inh: -2.6%

How did O=C1c2cc(O)cc(O)c2OC[C@@H]1c1ccc(O)c(O)c1 do in these assays?
Gal4-VP16 FLuc: -3.2%; RORg inh: 1.1%

Results for CC(C)c1nnc(NC(=O)c2nc(S(=O)(=O)Cc3ccccc3F)ncc2Cl)s1 ?
Gal4-VP16 FLuc: 3.55µM*; RORg inh: 7.94µM*

Results for CCc1c(C)sc(NC(=O)c2noc(C)c2[N+](=O)[O-])c1C#N ?
Gal4-VP16 FLuc: inconclusive; RORg inh: 17.8µM*; KinaseGlo FLuc: 2.1%

How did O=[N+]([O-])c1ccc(O)c(/C=N/n2cnnc2)c1 do in these assays?
Gal4-VP16 FLuc: -0.1%; RORg inh: -14.2%; KinaseGlo FLuc: 3.3%

Results for Clc1ccc(-n2nnc(-c3nccs3)n2)cc1Cl ?
Gal4-VP16 FLuc: 9.1%; RORg inh: 15.9%

Results for Cc1ccc(S(=O)(=O)CC(=O)Nc2ccccn2)cc1 ?
Gal4-VP16 FLuc: 3.2%; RORg inh: -13.7%

Results for CCOC(=O)c1ccc(N2CN(CCc3ccccc3)CNC2=S)cc1 ?
Gal4-VP16 FLuc: inconclusive; RORg inh: inconclusive; KinaseGlo FLuc: 0.5%

Results for O=C(COc1ccc2ccccc2c1)NCC1CCCO1 (stereo not given) ?
Gal4-VP16 FLuc: 0.5%; RORg inh: 12.8%

Results for Cc1cc(-c2n[nH]c(=S)n2/N=C/c2ccccc2[N+](=O)[O-])n[nH]1 ?
Gal4-VP16 FLuc: inconclusive; RORg inh: -15.6%; KinaseGlo FLuc: 2.3%

What do the screens show for `CN(C)/N=C/c1cc([N+](=O)[O-])ccc1O`?
Gal4-VP16 FLuc: -13.2%; RORg inh: -35.9%; KinaseGlo FLuc: 1.6%

What do the screens show for `CC(=O)Nc1ccc(NC(=O)Cn2cnc3c(cnn3C(C)(C)C)c2=O)cc1`?
RORg inh: -27.5%[0.365 µM]; KinaseGlo FLuc: -3.2%

Results for C=CCN1C(=O)N(c2ccccc2)C(=O)C1CC(=O)Nc1ccc(OC)cc1 (stereo not given) ?
Gal4-VP16 FLuc: 5.3%; RORg inh: -4.7%

Results for CN(C)c1ncc2nc(-c3ccc(F)cc3)c(=O)n(C)c2n1 ?
Gal4-VP16 FLuc: inconclusive; RORg inh: -16.2%

What do the screens show for `O=C(c1ccc(F)cc1)C1CCN(CCn2c(=O)[nH]c3ccccc3c2=O)CC1`?
Gal4-VP16 FLuc: -0.6%; RORg inh: 12.5%; KinaseGlo FLuc: -2.6%[39.9 µM]

Results for CCOC(=O)C1CCN(C(=O)c2ccc(N(C)S(=O)(=O)c3ccc(OC)cc3)cc2)CC1 ?
Gal4-VP16 FLuc: 28.9%; RORg inh: 33.9%

What do the screens show for `COc1ccccc1C(=O)N/N=C1/NC(=O)CC(C(=O)Nc2ccccc2)S1` (stereo not given)?
Gal4-VP16 FLuc: 3.9%; RORg inh: -10.5%

How did CCN(CC)c1ccc(/C=N/NC(=O)c2c(Cl)c(C)nn2C)cc1 do in these assays?
Gal4-VP16 FLuc: inconclusive; RORg inh: 5.62µM*; KinaseGlo FLuc: -4.9%

What do the screens show for `CC(NC(=O)Cn1cccc1C(=O)c1ccccc1)c1ccc2c(c1)OCCO2` (stereo not given)?
Gal4-VP16 FLuc: -0.5%; RORg inh: -4.1%

How did COc1ccccc1NC(=S)NNC(=O)c1c(Cl)c(C)nn1C do in these assays?
Gal4-VP16 FLuc: inconclusive; RORg inh: 1.58µM*; KinaseGlo FLuc: 0.9%

Results for COc1ccc(CN2C(=S)NC(C)(C)CC2(C)O)cc1 (stereo not given) ?
Gal4-VP16 FLuc: inconclusive; RORg inh: 12.6µM*; KinaseGlo FLuc: 0.3%
